The target in assay [1] is Alpha-galactosidase (Coffea arabica) (UniProt Q42656). Description: Counterscreen for Glucocerebrosidase Inhibitors: qHTS Assay for Coffee Bean alpha-Galactosidase at pH 4.5 (AID 957; active = well fitted curve in the direction sought with a large enough effect; an effect the other way counts as inactive or inconclusive;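 note: plate controls were enzyme alone for no effect and no enzyme for full effect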). The procedure, abridged: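 AC50 values derive from Hill-equation modeling of concentration-response data, normalized to no-enzyme and full-activity controls. The pH 4.5 citrate assay used 2 nM coffee bean enzyme and 80 uM fluorogenic substrate for 20 min.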
(In general: The purpose of a counterscreen is to sort out artefacts and off-target activity.)

Assay [2] shares this target. Description: Counterscreen for Glucocerebrosidase Inhibitors: qHTS Assay for Coffee Bean alpha-Galactosidase at pH 5.9 (AID 998; active = well fitted curve in the direction sought with a large enough effect; an effect the other way counts as inactive or inconclusive;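 note: plate controls were uninhibited enzyme for no effect and no-enzyme basal signal for full effect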). The method in brief:
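Green coffee bean enzyme (2 nM final) was incubated with compounds (0.7 nM–77 uM) and 4-methylumbelliferyl alpha-D-galactopyranoside (80 uM) in citrate buffer pH 5.9, 20 min at room temperature. High-pH stop; fluorescence 365/440 nm; AC50 from Hill fits.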

The nature of assay [3]: Inducers of the Endoplasmic Reticulum Stress Response (ERSR) in human glioma: Validation (AID 504836; active = well fitted curve in the direction sought with a large enough effect; an effect the other way counts as inactive or inconclusive; note: 0% is about no effect). The method in brief: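 Stably transfected U87-MG human glioma cells carrying a GRP78-based luminescent sensor were seeded at 1000 cells/well, pin-dosed with compounds and incubated 16 h. Luciferase reagent was then added, and end-point luminescence was read after 10 min at room temperature.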

Assay [4] in a line: qHTS for Inhibitors of the Functional Ribonucleoprotein Complex (vRNP) of Lassa (LASV) Arenavirus: LASV Primary Screen - GLuc reporter signal (AID 1347082; calls by dose curve; tested in HEK293 reporter line; note: % is set by controls: 0 for no effect and ±100 for the full control effect; nearly all actives have a fitted effect of over 60% in size).
Assay [5] in a line: qHTS for Inhibitors of the Functional Ribonucleoprotein Complex (vRNP) of Lassa (LASV) Arenavirus: Viability assay - alamar blue signal for LASV Primary Screen (AID 1347083; calls by dose curve; tested in HEK293 reporter line; note: % is set by controls: 0 for no effect and ±100 for the full control effect; nearly all actives have a fitted effect of over 80% in size). In general terms: qHTS replaces the single test concentration by a dilution series.
The nature of assay [6]: qHTS for Inhibitors of the Functional Ribonucleoprotein Complex (vRNP) of Lymphocytic Choriomeningitis Arenaviruses (LCMV): Viability assay - alamar blue signal for LCMV Primary Screen (AID 1347085; calls by dose curve; tested in HEK293 reporter line; note: % is set by controls: 0 for no effect and ±100 for the full control effect; nearly all actives have a fitted effect of over 80% in size).
The target of assay [7] is Nucleoprotein (Lymphocytic choriomeningitis virus (strain Armstrong)) (UniProt P09992). Description: qHTS for Inhibitors of the Functional Ribonucleoprotein Complex (vRNP) of Lymphocytic Choriomeningitis Arenaviruses (LCMV): LCMV Primary Screen - GLuc reporter signal (AID 1347086). Note: % is set by controls: 0 for no effect and ±100 for the full control effect; nearly all actives have a fitted effect of over 70% in size.
Assay [8] concerns the target Bile acid receptor (Homo sapiens) (UniProt Q96RI1). Description: qHTS assay for small molecule agonists of farnesoid X receptor signaling (AID 588527).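 Note: 0% = vehicle basal and 100% = reference agonist.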 Particulars: HEK293T FXR-UAS-bla, beta-lactamase ratio, 16 h; activation: stronger effect = higher value. The procedure, abridged: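 Quantitative HTS used FXR-UAS-bla HEK293T cells with 16 h compound incubation at 37 C. EC50 values came from concentration-response curves normalized to chenodeoxycholic acid.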

Assay [9] addresses Peroxisome proliferator-activated receptor delta (Homo sapiens) (UniProt Q03181). Nature of the assay: qHTS assay for small molecule agonists of peroxisome proliferator-activated receptor delta signaling (AID 588534).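 Note: 0% = DMSO basal wells and 100% = positive control agonist at 10 µM.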 The procedure, abridged: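 Reporter cells were plated and held 5 hrs at 37 C before compounds were added. After 18 hrs at 37 C, CCF4 dye was loaded for 2 hrs at RT and fluorescence measured.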

Assay [10] concerns the target Voltage-gated inwardly rectifying potassium channel KCNH2 (Homo sapiens) (UniProt Q12809). Nature of the assay: qHTS Assay for Small Molecule Inhibitors of the Human hERG Channel Activity (AID 588834; active = well fitted curve in the direction sought with a large enough effect; an effect the other way counts as inactive or inconclusive;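 note: top concentration of the series differs between compounds; % is set by controls: 0 for no effect and ±100 for the full control effect; lower thallium flux fluorescence means stronger hERG block; nearly all actives have a fitted effect of over 50% in size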). The procedure, abridged: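 hERG-BacMam U2OS, 2000 cells/well; 0.7X FluxOR loading 1 hr RT dark; cpd ~10 min 37 °C; stim buffer; FDSS fluorescence 2 min @ 1 s; AC50 Hill fit.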

Assay [11] concerns the target Luciferin 4-monooxygenase (Photinus pyralis) (UniProt P08659). Nature of the assay: Biochemical firefly luciferase enzyme assay for NPC (AID 624030; active = well fitted curve in the direction sought with a large enough effect; an effect the other way counts as inactive or inconclusive;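 note: purified P. pyralis luciferase at 10 nM with luciferin and ATP substrate; 0% = DMSO and -100% = full luciferase inhibition by PTC124 control; nearly all actives have a fitted effect of over 70% in size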). The method in brief:
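Counter-screen for direct inhibition of the luciferase enzyme by approved-drug library compounds, run at 10 nM enzyme in 50 mM Tris acetate (final). Luminescence was read within 5 min of enzyme-buffer addition and normalized to PTC124 versus DMSO (0%).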

Assay [12] can be described thus: qHTS profiling of the MIPE4 collection as inhibitors of Plasmodium falciparum (3D7) proliferation (AID 743344; call rule not given here;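 note: scaled between DMSO vehicle wells and 0.29 µM artemisinin as full inhibition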). The note with it: P. falciparum 3D7 in erythrocytes, SYBR Green DNA fluorescence, 72 h; at 28.5 µM (top of the series) unless noted. The method in brief: (§1)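 Erythrocytes infected with P. falciparum (0.3% parasitemia, 2.5% hematocrit) incubated with compounds 72 h at 37 C, 5% CO2. Lysis with saponin/Triton buffer containing SYBR Green I, overnight at room temperature in the dark; DNA fluorescence (485/535 nm) normalised to 0.29 uM artemisinin and DMSO.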

Assay [13] can be described thus: qHTS profiling of the MIPE4 collection as inhibitors of Plasmodium falciparum (DD2) proliferation (AID 743345; call rule not given here). The note with it: P. falciparum Dd2 in erythrocytes, SYBR Green DNA, 72 h; at 28.5 µM (top of the series) unless noted. The procedure, abridged:
as §1

Assay [14] concerns the target Cytochrome P450 3A4 (Homo sapiens) (UniProt P08684). Description: qHTS Assay for Inhibitors and Substrates of Cytochrome P450 3A4 (AID 884; active = well fitted curve in the direction sought with a large enough effect; an effect the other way counts as inactive or inconclusive; note: potency is the fitted concentration of half-maximal effect; nearly all actives have a fitted effect of over 50% in size). The method in brief: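 20 nM human CYP3A4 with 25 uM Luciferin-PPXE (at KM) in 200 mM KPO4, preincubated 10 min with compound; NADPH regeneration started a 60 min RT reaction. Luciferin detected by luminescence, normalized to 57 uM ketoconazole as full inhibition.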

For assay [15] the target is unchanged. Nature of the assay: qHTS Assay for Activators of Cytochrome P450 3A4 (AID 885; active = well fitted curve in the direction sought with a large enough effect; an effect the other way counts as inactive or inconclusive; note: nearly all actives have a fitted effect of over 65% in size). The procedure, abridged: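 Quantitative HTS format: compounds preincubated with 20nM human CYP3A4 and Luciferin-PPXE substrate at KM, reaction started by NADPH regeneration, stopped after 60 min, luciferase luminescence read 20 min later.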
Assay [16] can be described thus: qHTS assay for small molecule agonists of the antioxidant response element (ARE) signaling pathway (AID 651741; active = well fitted activation curve with a large enough effect in the signal ratio; the % refers to the signal ratio; note: % of control where 0% means no effect). The method in brief: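 ARE-bla HepG2 cells (beta-lactamase reporter under ARE control) were plated at 2,000 cells/well, preincubated 5 h at 37 C/5% CO2, then treated with DMSO-dissolved compounds for 16 h at 37 C; LiveBLAzer B/G FRET substrate added, fluorescence read after 2 h at room temperature.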

Assay [17] is described as follows: qHTS profiling of the MIPE4 collection as inhibitors of Plasmodium falciparum (DD2) proliferation (Rep 2) (AID 743346; call rule not given here). Particulars: P. falciparum Dd2 in erythrocytes, SYBR Green DNA, 72 h; at 28.5 µM (top of the series) unless noted. The method in brief:
as §1

Assay [18] is described as follows: qHTS profiling of the MIPE4 collection as inhibitors of Plasmodium falciparum (HB3) proliferation (AID 743347; call rule not given here;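 note: plate controls were DMSO vehicle wells for no effect and artemisinin wells for full effect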). Particulars: P. falciparum HB3 in erythrocytes, SYBR Green DNA, 72 h; at 28.5 µM (top of the series) unless noted. The procedure, abridged:
as §1

Molecules are shown by their SMILES. Where “and” joins values, the source holds several entries; their conditions need not be identical. Equal values may be shown once. Records with an inconclusive call do not appear. Calls of active or inactive are those of the source. Unless noted, calls come from the whole dose curve.

Sequence of Nucleoprotein (Lymphocytic choriomeningitis virus (strain Armstrong)) (P09992 whole entry, looked up): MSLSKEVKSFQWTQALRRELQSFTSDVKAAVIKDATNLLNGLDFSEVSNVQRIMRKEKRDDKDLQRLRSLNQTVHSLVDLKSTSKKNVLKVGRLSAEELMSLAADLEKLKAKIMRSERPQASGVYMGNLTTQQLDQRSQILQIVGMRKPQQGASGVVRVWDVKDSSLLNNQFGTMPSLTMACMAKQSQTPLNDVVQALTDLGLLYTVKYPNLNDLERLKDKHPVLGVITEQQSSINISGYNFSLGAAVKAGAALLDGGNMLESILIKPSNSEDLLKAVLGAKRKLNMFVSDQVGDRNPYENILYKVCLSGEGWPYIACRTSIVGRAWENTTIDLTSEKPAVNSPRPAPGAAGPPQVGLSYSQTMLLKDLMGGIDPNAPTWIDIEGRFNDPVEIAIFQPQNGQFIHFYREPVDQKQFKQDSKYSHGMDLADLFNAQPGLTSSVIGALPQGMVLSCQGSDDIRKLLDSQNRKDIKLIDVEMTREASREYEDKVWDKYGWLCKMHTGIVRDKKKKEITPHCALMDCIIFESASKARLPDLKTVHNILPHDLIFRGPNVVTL
Sequence of Bile acid receptor (Homo sapiens) (Q96RI1 whole entry, looked up): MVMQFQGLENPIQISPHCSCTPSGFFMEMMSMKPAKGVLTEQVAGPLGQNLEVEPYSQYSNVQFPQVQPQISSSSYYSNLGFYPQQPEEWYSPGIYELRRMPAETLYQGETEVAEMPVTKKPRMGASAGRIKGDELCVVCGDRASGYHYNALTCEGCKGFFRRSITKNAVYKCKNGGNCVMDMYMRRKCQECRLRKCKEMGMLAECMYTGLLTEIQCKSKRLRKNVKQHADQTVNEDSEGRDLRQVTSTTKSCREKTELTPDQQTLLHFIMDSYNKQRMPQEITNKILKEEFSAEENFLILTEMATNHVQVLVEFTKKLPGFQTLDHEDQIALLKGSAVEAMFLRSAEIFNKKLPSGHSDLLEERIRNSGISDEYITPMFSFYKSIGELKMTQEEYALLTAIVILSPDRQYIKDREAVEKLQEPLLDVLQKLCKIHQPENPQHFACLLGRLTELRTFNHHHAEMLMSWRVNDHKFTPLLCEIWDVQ
Sequence of Peroxisome proliferator-activated receptor delta (Homo sapiens) (Q03181 whole entry, looked up): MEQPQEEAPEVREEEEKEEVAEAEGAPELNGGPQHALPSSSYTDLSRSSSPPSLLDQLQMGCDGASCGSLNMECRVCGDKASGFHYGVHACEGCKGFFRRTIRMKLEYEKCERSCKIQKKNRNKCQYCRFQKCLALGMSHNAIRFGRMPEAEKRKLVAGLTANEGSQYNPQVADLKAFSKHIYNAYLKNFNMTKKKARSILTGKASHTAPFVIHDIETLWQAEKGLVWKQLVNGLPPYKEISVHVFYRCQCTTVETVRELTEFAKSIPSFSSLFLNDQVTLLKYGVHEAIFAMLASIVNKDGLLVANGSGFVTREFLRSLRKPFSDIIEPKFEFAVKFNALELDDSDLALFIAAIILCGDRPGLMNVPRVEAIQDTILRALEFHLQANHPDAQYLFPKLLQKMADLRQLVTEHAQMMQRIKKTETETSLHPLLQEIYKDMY
Sequence of Alpha-galactosidase (Coffea arabica) (Q42656 whole entry, looked up): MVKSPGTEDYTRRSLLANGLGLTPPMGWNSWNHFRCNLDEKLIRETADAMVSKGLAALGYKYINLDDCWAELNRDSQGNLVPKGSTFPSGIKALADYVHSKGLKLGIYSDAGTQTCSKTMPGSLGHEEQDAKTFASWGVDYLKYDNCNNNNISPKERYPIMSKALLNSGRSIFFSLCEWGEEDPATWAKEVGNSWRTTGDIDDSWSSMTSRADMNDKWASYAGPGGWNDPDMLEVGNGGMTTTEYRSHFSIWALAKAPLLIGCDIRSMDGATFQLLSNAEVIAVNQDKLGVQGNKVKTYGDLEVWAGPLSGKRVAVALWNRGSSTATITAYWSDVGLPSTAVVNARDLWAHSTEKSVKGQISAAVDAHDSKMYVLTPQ
Sequence of Cytochrome P450 3A4 (Homo sapiens) (P08684 whole entry, looked up): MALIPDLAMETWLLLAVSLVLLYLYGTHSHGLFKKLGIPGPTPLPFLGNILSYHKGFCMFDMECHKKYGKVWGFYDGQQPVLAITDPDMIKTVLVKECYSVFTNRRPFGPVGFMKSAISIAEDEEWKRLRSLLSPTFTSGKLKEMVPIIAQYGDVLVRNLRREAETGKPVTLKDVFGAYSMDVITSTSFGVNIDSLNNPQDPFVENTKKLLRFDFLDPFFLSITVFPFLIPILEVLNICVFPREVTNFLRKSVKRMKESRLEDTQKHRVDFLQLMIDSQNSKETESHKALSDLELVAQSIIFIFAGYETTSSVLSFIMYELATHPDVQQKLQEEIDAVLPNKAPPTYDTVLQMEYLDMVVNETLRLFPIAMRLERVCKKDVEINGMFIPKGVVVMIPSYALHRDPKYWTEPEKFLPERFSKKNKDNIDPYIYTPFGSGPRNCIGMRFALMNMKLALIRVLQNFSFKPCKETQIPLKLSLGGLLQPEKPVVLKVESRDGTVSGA
Sequence of Luciferin 4-monooxygenase (Photinus pyralis) (P08659 whole entry, looked up): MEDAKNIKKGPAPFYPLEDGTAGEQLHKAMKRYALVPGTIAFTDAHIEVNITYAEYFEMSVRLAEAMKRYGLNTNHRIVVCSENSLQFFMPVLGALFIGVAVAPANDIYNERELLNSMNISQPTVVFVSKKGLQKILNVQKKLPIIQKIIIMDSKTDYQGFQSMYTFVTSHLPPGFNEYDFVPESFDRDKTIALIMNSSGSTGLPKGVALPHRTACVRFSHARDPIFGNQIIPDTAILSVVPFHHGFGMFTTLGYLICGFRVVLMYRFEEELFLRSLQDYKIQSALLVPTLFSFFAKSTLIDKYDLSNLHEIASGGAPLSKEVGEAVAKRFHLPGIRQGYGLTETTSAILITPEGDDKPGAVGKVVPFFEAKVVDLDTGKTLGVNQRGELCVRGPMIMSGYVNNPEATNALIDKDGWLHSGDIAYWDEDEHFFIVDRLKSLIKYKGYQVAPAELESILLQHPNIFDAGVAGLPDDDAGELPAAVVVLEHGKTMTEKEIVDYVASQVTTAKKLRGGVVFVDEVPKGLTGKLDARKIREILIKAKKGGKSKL
Sequence of Voltage-gated inwardly rectifying potassium channel KCNH2 (Homo sapiens) (Q12809 whole entry, looked up): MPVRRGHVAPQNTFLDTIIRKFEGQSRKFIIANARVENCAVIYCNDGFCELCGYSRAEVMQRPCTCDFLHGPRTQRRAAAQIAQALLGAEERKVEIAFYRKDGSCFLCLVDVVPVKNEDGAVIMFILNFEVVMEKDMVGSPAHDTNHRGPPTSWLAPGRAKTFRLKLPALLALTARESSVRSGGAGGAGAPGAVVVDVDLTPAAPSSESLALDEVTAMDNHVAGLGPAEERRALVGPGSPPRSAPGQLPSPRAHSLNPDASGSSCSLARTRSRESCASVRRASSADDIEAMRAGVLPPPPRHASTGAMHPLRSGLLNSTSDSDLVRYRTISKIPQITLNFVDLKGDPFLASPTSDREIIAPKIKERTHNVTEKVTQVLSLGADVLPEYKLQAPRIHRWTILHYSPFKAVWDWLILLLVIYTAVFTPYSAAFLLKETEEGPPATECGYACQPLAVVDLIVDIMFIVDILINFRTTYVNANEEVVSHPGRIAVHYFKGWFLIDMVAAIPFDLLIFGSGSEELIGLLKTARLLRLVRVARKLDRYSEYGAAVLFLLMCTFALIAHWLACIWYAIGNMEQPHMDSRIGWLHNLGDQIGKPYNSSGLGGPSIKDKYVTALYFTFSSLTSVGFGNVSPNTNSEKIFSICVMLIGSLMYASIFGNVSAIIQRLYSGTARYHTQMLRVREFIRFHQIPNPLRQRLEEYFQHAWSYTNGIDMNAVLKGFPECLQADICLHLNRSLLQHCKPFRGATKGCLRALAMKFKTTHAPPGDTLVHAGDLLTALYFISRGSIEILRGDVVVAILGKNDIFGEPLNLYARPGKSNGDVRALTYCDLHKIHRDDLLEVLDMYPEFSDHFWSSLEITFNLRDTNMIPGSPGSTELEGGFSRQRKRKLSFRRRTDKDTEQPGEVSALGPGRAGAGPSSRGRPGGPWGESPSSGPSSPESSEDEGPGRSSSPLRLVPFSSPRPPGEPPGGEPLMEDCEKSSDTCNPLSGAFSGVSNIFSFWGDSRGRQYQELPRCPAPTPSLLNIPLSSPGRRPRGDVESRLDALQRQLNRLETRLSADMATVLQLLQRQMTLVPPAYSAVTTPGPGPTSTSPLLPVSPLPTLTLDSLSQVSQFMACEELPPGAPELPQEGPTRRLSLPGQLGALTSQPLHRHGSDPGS

For the compound `COc1ccc(CCN(C)CCc2ccc(OC)c(OC)c2)cc1OC`, the outcome in [1], in [2] and in assay [3] was inactive. Also, the Potency entry in [4], in [5], in assay [6] and in [7] was “inactive” each time.
As to `CSc1nc(N)c2ncn([C@@H]3O[C@H](COP(=O)(O)OP(=O)(O)OP(=O)(O)O)[C@@H](O)[C@H]3O)c2n1`, in assay [3], the call was inactive. Moreover, the Potency entry in [4], in [5], in assay [6] and in [7] was “inactive” throughout.
On to `COC(=O)c1ccc(C)cc1`, for which the activation in assay [8] is -0.0429% (inactive). Besides, the Potency result in [4], in [5], in assay [6] and in [7] was “inactive” in each case.
Turning to `CC/C=C\CCOC(=O)c1ccccc1O`, the Potency entry in assay [9], in [4], in [5], in assay [6] and in assay [7] was “inactive” throughout.
As to `O=C(O)/C=C/C(=O)O`, the Potency entry in assay [9], in assay [10], in assay [11], in assay [4], in assay [5] and in assay [6] was “inactive” each time. The Potency result in assay [7] is “inactive”.
As to `CC(C)CCCCCCCCCCCCCCC(=O)O`, the Potency entry in assay [9], in assay [4], in assay [5], in [6] and in assay [7] was “inactive” throughout.
In the case of `c1ccc(CSCc2ccccc2)cc1`, the Potency entry in assay [9], in assay [4], in assay [5], in assay [6] and in [7] was “inactive” each time.
In the case of `CNC1[C@H](O)C(O[C@@H]2C(O)C(O[C@H]3O[C@H]([C@@H](C)NC)CC[C@H]3N)[C@@H](N)C[C@H]2N)OC[C@]1(C)O` (stereo partly drawn), the parasite growth, % of DMSO control in [12] is 93.1%. For the same compound, the parasite growth remaining, % of DMSO control (lower = more inhibition) in [13] came out at 103%. Also, the Potency result in [4], in assay [5], in assay [6] and in assay [7] was “inactive” in each case.
Consider `C=CCOC(=O)c1ccccc1C(=O)OCC=C`, for which the Potency in [14] was 5.01 µM (active). Besides, the Potency entry in [15], in [16], in assay [4], in [5], in [6] and in [7] was “inactive” throughout. The activation in assay [8] is -3.26% (inactive) and 2.9% (inactive).
Consider `c1ccc2c(c1)ccc1ccccc12`, for which the activation in assay [8] was -5.28% (inactive) and 1.03% (inactive). In addition, the Potency result in assay [9], in [4], in [5], in assay [6] and in [7] was “inactive” in each case.
The compound `C[C@H](CCC(=O)O)[C@H]1CC[C@H]2[C@@H]3[C@H](O)C[C@@H]4C[C@H](O)CC[C@]4(C)[C@@H]3CC[C@]12C` returned a parasite growth, % of DMSO control in assay [12] of 59.3%. In assay [13], the parasite growth remaining, % of DMSO control (lower = more inhibition) was determined as 92.9%. This compound returned a parasite growth, % of control (lower = inhibition) in [17] of 67.3%. In assay [18], the growth, % of control came out at 81.3%. Further, the Potency entry in assay [4], in assay [5], in [6] and in assay [7] was “inactive” each time.
Turning to `CCCCCCC(=O)O`, the activation in [8] is -0.812% (inactive). Besides, the Potency entry in assay [9], in [4], in [5], in [6] and in assay [7] was “inactive” each time.
For `CCCC/C=C\CCCCCCCCCC=O`, in [8], the activation is -2.92% (inactive). Further, the Potency entry in [4], in assay [5], in assay [6] and in assay [7] was “inactive” each time.
Consider `CCCCC(CC)C(=O)O` (stereo not drawn), for which the Potency entry in assay [9], in assay [4], in assay [5], in assay [6] and in assay [7] was “inactive” each time.
As for `CCCCCCCCCCCCCCC`, the Potency entry in assay [9], in assay [4], in assay [5], in assay [6] and in assay [7] was “inactive” in each case.

The values above are taken from PubChem BioAssay (NCATS).
